Compound activity (PubChem BioAssay)
Sampled rows, rich in hits. Any-hit rate of the full collection: about 3.9%.
Tau filament bind – binders of human tau filaments | Potency, µM (titrated, usually from 57.1 µM), for inactives: at the highest dose activity change, negative = inhibition | P10636 | recombinant tau filaments, thioflavin S fluorescence, 15 h; filaments grown with octadecylsulfate alongside compound | 71,000 tested, 2% active;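 also: % is scaled to controls: 0 for no effect and ±100 for the full control effect; actives lower thioflavin S fluorescence by blocking filaments or displacing dye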
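Tau 2 uM in ThS buffer dispensed; compound added; 60 uM ODS added (finals 1 uM tau, 30 uM ODS); 15 h 37 C; fluor ex450/em510.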
Casp7 inh – caspase-7 (human) inhibition, allosteric or competitive; P55210; recombinant caspase-7, Ac-DEVD-AFC fluorescence rate; Potency, µM (titrated, usually from 57.5 µM), without a hit: at the highest dose activity change, negative = inhibition, actives largely listed as inhibitors; 75,000 tested, 0.02% active; AID 889; active = well fitted inhibition curve with a large enough effect in the main read-out, with a control signal flat, not every such curve was filed as active; inconclusive = small, poorly fitted or top-dose-only effect, or a change in a side signal; also: % of control where 0% means no effect
Casp1 inh – blocks human caspase-1 allosterically or competitively. AID 900. P29466. 75,000 tested, 0.03% active. Caspase-1 enzyme, Ac-WEHD-AFC fluorogenic rate. Potency, µM (top dose mostly 57.5 µM), for inactives: at the top dose activity change, negative = inhibition, actives largely listed as inhibitors;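 also: plate controls were vehicle for no effect and no substrate for full effect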
15-hLO inh – blocks human 15-lipoxygenase activity | 74,000 tested, 1.4% active | Potency, µM (highest dose often 57.1 µM), inactives show at the highest dose activity change, negative = inhibition, hits mostly inhibitors | AID 887 | purified 15hLO-1, xylenol orange hydroperoxide absorbance | P16050; also: % is scaled to controls: 0 for no effect and ±100 for the full control effect; nearly all actives have a fitted effect of over 55% in size
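Purified human 15hLO-1 (40 nM final) in 25 mM Hepes pH 7.5, 0.01% Triton X-100 was preincubated with compound 15 min at room temperature, then reacted 6 min with 50 uM arachidonic acid; hydroperoxide detected by Fe-XO, 573/405 nm absorbance ratio.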
ERK AVP inh – inhibitors of vasopressin-stimulated ERK signaling pathway. HEK293-V1b, vasopressin-stimulated pERK AlphaScreen. Potency, µM (doses to about 57.5 µM), inactives show at the highest dose activity, negative = inhibition, hits mostly inhibitors. 72,000 tested, 0.99% active. AID 995; also: % is scaled to controls: 0 for no effect and ±100 for the full control effect; nearly all actives have a fitted effect of over 55% in size
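HEK293 cells stably expressing V1b receptor, seeded overnight in 1% FBS, were treated with compounds for 30 min at 37C, then stimulated 5 min with 25 nM vasopressin; phospho-ERK read by AlphaScreen SureFire after lysis.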
Active calls of the source: *; i = inactive; ? = inconclusive; / = not tested or not shown; [ ] = remark or other dose. Unless noted, calls follow the shape of the dose curve; as a rule, active = well fitted curve in the direction sought with a large enough effect; inconclusive = small, poorly fitted or top-dose-only effect, or another doubt; inactive = no such curve, though single readings can be large; an effect the other way counts as inactive or inconclusive. Potency is read from the fitted curve at half-maximal effect.

SMILES	Tau filament bind	Casp7 inh	Casp1 inh	15-hLO inh	ERK AVP inh
O=c1[nH]c2ccc(Cl)cc2c(-c2ccccc2)c1N1CCN(c2ccccn2)CC1	2%	-3%	-2%	-9%	13%
COc1cccc(-c2nc(NC3CCNCC3)c3ccccc3n2)c1	-10%	0%	-3%	?	?
Cc1nc2cnc(N(C)C)nc2n(C2CC2)c1=O	7%	?	?	-1%	?
c1cn2c(NC3CCCC3)c(-c3ccc(N4CCOCC4)cc3)nc2cn1	15%	?	/	-6%	/
CN(C)CCCNC(=O)c1ccc(-c2ccccc2)cc1	-22%	0%	-1%	-21%	62%
COc1cccc(-c2cc(=O)c3ccc(OC)cc3o2)c1	/	2%	-2%	-1%	?
Cc1ccc(-c2cc(-c3ccccc3Cl)c(C#N)c(N)n2)o1	13µM*	?	/	7.9µM*	5%
Cc1ccccc1-c1ccc2ncnc(-n3ccnc3)c2c1	141%	-8%	-5%	?	5%
CCOc1cc(CNc2ccc3[nH]c(=O)[nH]c3c2)ccc1OCC(=O)NC(C)(C)C	?	-16%	?	-20%	-28%
Cc1cc(N2CCN(C)CC2)nc2ccc(NC(=O)c3ccc4c(c3)OCO4)cc12	179%	2%	-5%	-3%	13µM*
CN(C)c1nc(-c2cccnc2)nc2ccccc12	5%	-4%	-4%	-4%	-18%
Cc1ccc(NS(=O)(=O)c2ccc(NC(=O)c3ccc(Br)o3)cc2)c(C)c1	40%	1%	0%	16µM*	?
COc1cccc(-c2cc(=O)c3cc(O)ccc3o2)c1	32µM*	1%	0%	6%[25.6 µM]	?
CC(=O)N1CCN(c2ccc(NCc3ccccc3)cc2)CC1	16µM*	0%	-3%	7.9µM*	?
Clc1ccccc1-c1ccc2ncnc(NCCN3CCOCC3)c2c1	2%	-7%	-5%	-2%	?
CC(C)=CCCC(C)N(C=O)C(C)CCC=C(C)C (configuration not stated)	-3%	0%	0%	7.9µM*	17%
Cc1ccc(N=Cc2ccc(O)cc2O)cc1F	-30%	-1%	-13%	-8%	5%
O=C(O)CCc1c2ccc(=O)c(O)c-2oc2c(O)c(O)ccc12	3.2µM*	-20%[11.5 µM]	-5%[11.5 µM]	3.2µM*	-22%[11.5 µM]
Cc1nc(N)sc1-c1csc(Nc2ccccc2)n1	20µM*	-6%	-2%	?	-13%
CO[C@@H]1/C=C\O[C@@]2(C)Oc3c(C)c(O)c4c(c3C2=O)C(=N[C@H]2CC[C@H](O)O[C@@H]2C)C=C(NC(=O)/C(C)=C\C(=O)[C@@H]2C[C@@H]2[C@@H](O)[C@H](C)[C@@H](O)[C@H](C)[C@H](OC(C)=O)[C@@H]1C)C4=O	24%[11.4 µM]	-3%[11.5 µM]	1%[11.5 µM]	2µM*	12%[11.5 µM]
CC(=O)Nc1ccc2c(c1)/C(=C/c1ccc([N+](C)(C)C)cc1)c1ccccc1-2	3.2µM*	-1%[11.5 µM]	0%[11.5 µM]	8%[11.4 µM]	11%[11.5 µM]
N#CC1=C(N)OC(c2ccccc2)=C(C#N)C1c1ccc2c(c1)OCO2 (configuration not stated)	-24%	-6%	-7%	32µM*	-27%
CCOC(=O)CSc1nc2ccc(N3CCOCC3)cc2c(=O)n1Cc1ccc2c(c1)OCO2	-27%	?	/	20µM*	-9%
COc1cccc(C2=CC(c3ccc(C)cc3)n3ncnc3N2)c1 (configuration not stated)	i	?	/	-12%	1%
Oc1ccc(Nc2nc(NCC3CCCO3)c3ccccc3n2)cc1 (configuration not stated)	44%	0%	2%	?	13µM*
SMILES	Tau filament bind	Casp7 inh	Casp1 inh	15-hLO inh	ERK AVP inh
CCCCCCCC/C=C\CCCCCCCC(=O)O	32µM*	-10%	-9%	-6%	21%
CCCN1C[C@H](CSC)C[C@H]2c3cccc4[nH]cc(c34)C[C@@H]21	89%	-2%[25.7 µM]	-2%[25.7 µM]	-3%[25.6 µM]	-5%[25.7 µM]
CCC[C@@H]1O[C@@H]2C[C@@H]3[C@@H]4CCC5=CC(=O)C=C[C@@]5(C)[C@H]4[C@H](O)C[C@@]3(C)[C@@]2(C(=O)CO)O1	-8%	/	/	/	/
CN(C)CCCNc1cc(O)c2c(c1O)C(=O)c1ccccc1C2=O	1µM*	-2%[11.5 µM]	-1%[11.5 µM]	3%[11.4 µM]	-28%[11.5 µM]
COc1ccccc1NC(=O)c1sc2nc(-c3ccco3)ccc2c1N	7%	1%	1%	-2%	-10%
CCN(CC)CCNC(=O)CCCCn1c(=S)[nH]c2c([nH]c3ccc(OC)cc32)c1=O	45%	1%	1%	13µM*	28%
COC(=O)c1ccc2ncccc2c1	-11%	0%	-1%	7.9µM*	2%
COc1cc(C(=O)O[C@@H]2CC(C)=CC[C@@]3(C)CC[C@](O)(C(C)C)[C@H]23)ccc1O	40µM*	/	/	/	/
Cc1ccc(Cn2c(=N)c(C(=O)NCc3ccco3)cc3c(=O)n4ccccc4nc32)cc1	3.2µM*	?	/	-27%	-16%
COc1ccc2oc(=O)c(C(=O)N3CCN(c4ccccc4)CC3)cc2c1	-9%	0%[0.00368 µM]	-4%	-1%	-3%
COc1ccc(C2=NOC(C(=O)Nc3cc(Br)ccc3O)C2)cc1OC (configuration not stated)	129%	-8%	-4%	-27%	10µM*
Brc1ccc(-c2nn3c(-c4ccco4)nnc3s2)o1	-8%	-9%	-6%	20µM*	-22%
CN1C(=O)CC(N2CCC(c3nc4ccccc4[nH]3)CC2)C1=O (configuration not stated)	20µM*	-1%	1%	-2%	-15%
Cc1cc(Nc2ccccc2N2CCOCC2)n2ncnc2n1	20µM*	-1%	-1%	17%	-9%
c1cncc(Nc2nc(-c3cccnc3)cs2)c1	6%	0%	0%	9%	?
CCc1ccc2oc(-c3cc(N)cc(C)c3O)nc2c1	13µM*	-16%	-9%	-17%	4%
Cn1c(-c2ccc3c(c2)OCO3)cnc1NCc1cccc(Cl)c1	7%	-3%	0%	20µM*	?
CC/C(=C(\c1ccccc1)c1ccc(OCCN(C)C)cc1)c1ccc(O)cc1	-10%	-1%	-7%	-17%	29%
CN1CCN(c2ncc3nc(-c4cccc(C#N)c4)c(=O)n(CCC#N)c3n2)CC1	0%	?	/	-26%	-7%
COc1ccccc1-n1c(=O)oc2ccc(Cl)cc2c1=O	-12%	0%	-1%	1%	20µM*
